Screening data: PubChem, several laboratories
Most compounds without a hit are left out; they make up all but 27% or so of the library.
CYP2C9 inhib: human CYP2C9 inhibition; P11712; CYP2C9 Supersomes, luciferin-H conversion, luminescence; inhibition, % at 5 µM; hit rate 20% among 96,000;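 active = blocking of liver enzyme CYP2C9 beyond about 50% at 5 µM, limit read from the data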
CYP2C9 act: CYP2C9 (human) activation; P11712; recombinant CYP2C9, luciferin-H conversion, luminescence; hits give high values; factor 1 = untreated enzyme, 0 = blocked; activation factor at 5 µM; hit rate 1.4% among 96,000; AID 1024;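 active = activation factor of 2 or more for CYP2C9 at a 5 µM dose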;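 note: 0 = sulfaphenazole-blocked wells and 1 = vehicle-only wells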
CYP2C19 inhib: blocks human cytochrome P450 2C19. hit rate 21% among 96,000. CYP2C19 Supersomes, luciferin-H EGE luminescence, 30 min. P33261. inhibition, % at 5 µM;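 active = CYP2C19 inhibition above a set limit at 5 µM in the primary screen, cut at about 50% in these data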;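 note: plate controls were negative control wells for no effect and 2.5 mM tranylcypromine positive control for full effect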
CYP2C19 activ: activators of human cytochrome P450 2C19; activation factor at 5 µM; P33261; 96,000 tested, under 10 active; recombinant CYP2C19, luciferin-H EGE luminescence; hits give high values; 0 = fully inhibited enzyme, 1 = untreated enzyme;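 active = activation factor of at least 2 at 5 µM in the primary screen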;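 note: 0 = wells with 2.5 mM tranylcypromine and 1 = vehicle-only wells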
sEH activator: soluble epoxide hydrolase (human) activation; P34913; purified human sEH enzymatic activity, activator screen; activation, % at 2 µM; hit rate 0.04% among 91,000; AID 717; in the data active = activation above about 37%
Target sequence (P34913 whole entry, looked up): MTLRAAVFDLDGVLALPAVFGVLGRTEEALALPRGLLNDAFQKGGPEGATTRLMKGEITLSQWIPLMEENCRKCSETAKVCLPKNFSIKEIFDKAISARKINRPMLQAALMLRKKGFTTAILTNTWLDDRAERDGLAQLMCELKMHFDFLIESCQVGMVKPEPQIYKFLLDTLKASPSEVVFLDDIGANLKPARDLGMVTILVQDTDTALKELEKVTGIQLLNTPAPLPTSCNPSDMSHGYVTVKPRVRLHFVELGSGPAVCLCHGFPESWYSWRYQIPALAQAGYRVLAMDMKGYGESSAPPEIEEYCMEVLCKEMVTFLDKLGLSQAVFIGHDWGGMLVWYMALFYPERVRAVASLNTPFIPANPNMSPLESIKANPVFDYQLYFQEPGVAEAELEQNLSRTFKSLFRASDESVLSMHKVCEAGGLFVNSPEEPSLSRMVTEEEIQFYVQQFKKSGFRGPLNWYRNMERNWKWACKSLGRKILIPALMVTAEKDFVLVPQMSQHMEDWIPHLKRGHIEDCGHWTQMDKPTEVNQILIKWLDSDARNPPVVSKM
sEH inh: soluble epoxide hydrolase (human) inhibition; P34913; recombinant human sEH enzymatic activity assay; hit rate 0.34% among 91,000; inhibition, % at 2 µM; in the data active = inhibition above about 80%
* = called active by the depositor; / = no result shown.

SMILES | CYP2C9 inhib | CYP2C9 act | CYP2C19 inhib | CYP2C19 activ | sEH activator | sEH inh
Cc1ccc(C)c(N(CC(=O)NC2CCCC2)C(=O)c2cc3cc4cc(C)ccc4nc3s2)c1 | 0.7 | 1 | -12.2 | 1.1 | 0.8 | 0.9
O=C(NCc1ccco1)c1cc(S(=O)(=O)N2CCOCC2)ccc1Cl | 11.9 | 0.9 | 13.1 | 0.9 | / | /
CC(C)Oc1ccc(C(=O)N(Cc2ccco2)C2CCS(=O)(=O)C2)cc1 (stereo unspecified) | -1.0 | 1 | 6.6 | 0.9 | 11.1 | -12.4
CCCn1c(SCC(N)=O)nc2c(c1=O)C1(CCCC1)Cc1ccccc1-2 | 4.9 | 1 | -3.4 | 1 | 7.4 | -3.9
CC(C)(C)c1ccc(NC(=O)COC(=O)C2=COCCO2)cc1 | 45.6 | 0.5 | 25.4 | 0.7 | -5.5 | 5.1
Nc1nonc1-c1noc(COc2ccccc2Cl)n1 | 27.7 | 0.7 | 86.3* | 0.1 | 11.4 | -10.8
CC(CN(C)Cc1ccccc1)OC(=O)c1ccc2c(c1)OCCO2 (stereo unspecified) | 30.0 | 0.7 | 29.7 | 0.7 | / | /
Cc1oc(-c2ccccc2F)nc1CN1CCC(C(=O)NCCC2=CCCCC2)CC1 | -126.6 | 2.3* | 4.7 | 1 | -89.3 | 89.3*
COc1ccccc1NC(=O)CSc1nnc(-c2ccncc2)n1CC1CCCO1 (stereo unspecified) | 10.2 | 0.9 | 2.5 | 1 | 1.8 | -3.9
CC(C)[C@H](NC(=O)[C@@H]1CSCN1C(=O)OC(C)(C)C)C(=O)NCC1CCC(C(=O)O)CC1 (stereo partly specified) | -17.7 | 1.2 | -5.7 | 1.1 | 1.9 | -3.6
O=C(NC1CC1)c1ccc(CS(=O)(=O)c2c(Cl)cccc2Cl)o1 | -42.3 | 1.4 | 2.4 | 1 | -5.9 | 4.7
COCCCN1C(=O)C(O)=C(C(=O)c2ccco2)C1c1ccccc1 (stereo unspecified) | -5.2 | 1.1 | -16.8 | 1.2 | / | /
O=S(=O)(Nc1ccncc1Cl)c1ccccc1 | 70.3* | 0.3 | -9.0 | 1.1 | -9.7 | 8.0
CCn1c(SCC(=O)Nc2ccc(C(=O)OC)cc2)nnc1-c1cccs1 | 37.9 | 0.6 | 51.2* | 0.5 | 8.5 | -6.9
CCC(=O)Nc1ccc2c(c1)OCCO2 | 15.6 | 0.8 | 0.9 | 1 | -11.4 | 13.9
COc1ccc(OC)c(N(CC(=O)NCCSc2ccccc2)S(C)(=O)=O)c1 | 89.6* | 0.1 | 93.7* | 0.1 | / | /
CC(=O)/C=C1/SC(CC(=O)O)C(=O)N1c1ccccc1 (stereo unspecified) | / | / | / | / | 4.0 | -3.4
COCCn1c(SCC(=O)Nc2ncc(C)s2)nc2sc3c(c2c1=O)CCC3 | 51.9* | 0.5 | 18.3 | 0.8 | 9.0 | -8.7
CCCCNC(=O)CC1C(=O)N(Cc2ccccc2)C(C)c2nc3ccccc3n21 (stereo unspecified) | 33.3 | 0.7 | 71.4* | 0.3 | / | /
Clc1ccc(CNC2CCCC2)c(Cl)c1 | -11.4 | 1.1 | 76.6* | 0.2 | 21.4 | -21.7
CCN=c1scc(C)n1/N=C/c1ccsc1 | 37.5 | 0.6 | 60.3* | 0.4 | 5.7 | -6.1
COc1ccccc1C1N(c2ccc(F)cc2)C(=O)C2CCCN21 (stereo unspecified) | 3.5 | 1 | -3.9 | 1 | -5.4 | 5.9
COc1ccc(CNC(=O)C(C)N(Cc2ccco2)C(=O)c2snc(C(N)=O)c2N)cc1 (stereo unspecified) | 63.9* | 0.4 | 84.8* | 0.2 | -5.4 | 6.1
O=C(CN(Cc1cccs1)C(=O)CCC(=O)Nc1nccs1)NCc1ccccc1 | 63.8* | 0.4 | 78.0* | 0.2 | -4.2 | 7.3
Cc1cccc(N2C(N)=NC(N)=NC23CCCCC3)c1 | 6.7 | 0.9 | 0.1 | 1 | -5.1 | 5.2
SMILES | CYP2C9 inhib | CYP2C9 act | CYP2C19 inhib | CYP2C19 activ | sEH activator | sEH inh
O=C(Nc1cccc(Br)c1)c1ccc(Cl)c(S(=O)(=O)N2CCOCC2)c1 | / | / | / | / | -94.7 | 95.0*
C=CCCCCCCCCc1nc(=S)[nH][nH]1 | 50.4* | 0.5 | 45.6 | 0.5 | -4.3 | 3.4
CCOC(=O)C(CC(C)C)CP(=O)(O)CNC(=O)OCc1ccccc1 (stereo unspecified) | 9.7 | 0.9 | -1.2 | 1 | 12.3 | -8.9
CCc1nnc(NC(=O)c2nc3nc(C)cc(C)n3n2)s1 | -5.5 | 1.1 | -10.3 | 1.1 | -12.6 | 10.8
COC(=O)c1ccccc1NC(=O)c1cc(-c2cccs2)on1 | -102.7 | 2* | -1.8 | 1 | -9.9 | 11.4
Cc1ccc(Nc2nc(=O)c3cccnc3s2)cc1 | 81.6* | 0.2 | 93.9* | 0.1 | 2.2 | -4.3
